Screens from PubChem.
DT40 TDP1 no CPT: qHTS for Inhibitors of human tyrosyl-DNA phosphodiesterase 1 (TDP1): qHTS in cells in absence of CPT; AID 686978, 2013; DT40 Tdp1-/- hTDP1 cells, no CPT, ATP luminescence, 48 h; 420,000 compounds, 15% hits; Potency, µM (doses to about 46.2 µM), inactives show at the highest dose activity change, negative = growth inhibition, most hits filed as inhibitors; note: nearly all actives have a fitted effect of over 55% in size
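Chicken DT40 Tdp1-/- cells stably complemented with human TDP1 were seeded at 400 cells/well with DMSO in place of 20 nM camptothecin. After compound pinning, cells grew at least 48 hr at 37 °C; viability read by CellTiter-Glo luminescence.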
GCN5L2 inh: blocks human GCN5L2 histone acetyltransferase. Potency, µM (titrated, usually from 58.9 µM), for inactives: top-dose activity change, negative = inhibition, most hits filed as inhibitors. GCN5L2 HAT assay, ThioGlo1 CoA-SH fluorescence. 390,000 compounds, 0.21% hits
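Titration-based screen in which CoA formation is detected via maleimide probe ThioGlo1 (50uM) turning fluorescent on thiol reaction; substrates H3(1-25) 75uM and acetyl-CoA 70uM, GCN5L2 20nM, 20 min incubation at room temperature.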
TDP1 cell CPT: DT40-hTDP1 cell growth loss with CPT; chicken DT40 Tdp1-/-;hTDP1 cells + 20 nM CPT, ATP luminescence, 48 h; 420,000 compounds, 12% hits; Potency, µM (doses to about 46.2 µM), for the others: at the highest dose activity change, negative = growth inhibition, actives largely listed as inhibitors; AID 686979; note: nearly all actives have a fitted effect of over 55% in size
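Chicken DT40 Tdp1-/- cells stably complemented with human TDP1 were seeded at 400 cells/well in medium containing 20 nM camptothecin, exposed to pin-transferred compounds, and grown at 37 °C for at least 48 hr. Viability was read as ATP luminescence.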
TDP1 block: blocks human tyrosyl-DNA phosphodiesterase 1; 350,000 compounds, 0.28% hits; recombinant TDP1, AlphaScreen DNA substrate cleavage; Potency, µM (doses to about 130 µM), for inactives: top-dose activity change, negative = inhibition, actives largely listed as inhibitors; Q9NUW8; note: nearly all actives have a fitted effect of over 40% in size
Target sequence (Q9NUW8 whole entry, looked up): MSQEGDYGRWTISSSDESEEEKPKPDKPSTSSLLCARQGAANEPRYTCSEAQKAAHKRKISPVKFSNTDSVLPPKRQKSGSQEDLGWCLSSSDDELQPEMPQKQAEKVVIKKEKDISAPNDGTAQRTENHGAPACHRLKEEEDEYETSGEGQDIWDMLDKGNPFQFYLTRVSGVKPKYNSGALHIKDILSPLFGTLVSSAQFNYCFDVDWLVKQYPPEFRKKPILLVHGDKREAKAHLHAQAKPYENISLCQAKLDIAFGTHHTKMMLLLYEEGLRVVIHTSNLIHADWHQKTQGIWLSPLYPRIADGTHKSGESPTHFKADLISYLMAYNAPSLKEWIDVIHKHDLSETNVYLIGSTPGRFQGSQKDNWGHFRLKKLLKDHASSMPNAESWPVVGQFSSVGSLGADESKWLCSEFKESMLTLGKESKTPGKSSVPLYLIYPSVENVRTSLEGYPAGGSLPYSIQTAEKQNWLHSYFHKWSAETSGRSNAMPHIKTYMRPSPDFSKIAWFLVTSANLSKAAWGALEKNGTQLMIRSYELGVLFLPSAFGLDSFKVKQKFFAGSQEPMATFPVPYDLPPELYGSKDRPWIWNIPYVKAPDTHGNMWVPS
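Steps: enzyme plus compound, 15 min RT; add biotin/phosphotyrosine-FITC oligonucleotide (15 nM final), react 5 min; add donor/acceptor beads (10 ug/ml final), 10 min; read AlphaScreen. Tdp1 at 1 nM final.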
PLK1 PBD inh: inhibitors of human PLK1 polo-box domain binding | 360,000 compounds, 2.8% hits | Plk1 PBD binding of FITC phosphopeptide, fluorescence polarization | P53350 | AID 720504 | Potency, µM, for the others: max response, negative = inhibition, usual class: inhibitors; note: series mostly up to about 57 µM; nearly all actives have a fitted effect of over 65% in size
VDR inh: blocks the human vitamin D receptor; VDR-SRC2-3 peptide fluorescence polarization, 2 h; Potency, µM, for inactives: max response, negative = inhibition, most hits filed as inhibitors; 400,000 compounds, 0.93% hits; AID 504847; P11473
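Fluorescence polarization assay of small-molecule disruption of VDR binding to coregulator peptide SRC2-3. Compounds and controls pin-transferred, then read after 2 h incubation at ambient room temperature.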
* marks the source's active call; other numbers are inactive results; ? = inconclusive; . = not tested or not shown; [ ] = dose if it differs, or a comment. A selection: hits, their analogues and other compounds. The true share with any hit is near 18%. Calls come from the whole dose curve; as a rule, active = well fitted curve in the direction sought with a large enough effect; inconclusive = small, poorly fitted or top-dose-only effect, or another doubt; inactive = no such curve, though single readings can be large; an effect the other way counts as inactive or inconclusive. % is set by controls: 0 for no effect and ±100 for the full control effect; potency is the fitted concentration of half-maximal effect.

SMILES | DT40 TDP1 no CPT | GCN5L2 inh | TDP1 cell CPT | TDP1 block | PLK1 PBD inh | VDR inh
COc1ccccc1OCCn1c(=S)[nH]c2ccccc21 | ? | -9.7% | 18.4µM* | 5.0% | ? | -16.5%
O=C(NCc1nnc(SCC(=O)N2CCCCC2)o1)c1c(F)cccc1Cl | 29.7% | ? | 12.7% | 1.0% | -0.3% | -16.6%
OC1Cc2ccccc2C1Nc1cccc(C(F)(F)F)c1 (stereo unspecified) | ? | . | -3.4% | . | -2.7% | 0.0%
Cc1nc(C(Cl)(Cl)Cl)nc2[nH]ccc(=O)c12 | 16.4µM* | 20.8% | ? | -0.6% | 26.7µM* | 17.8µM*
COc1ccc(Nc2nc(S(=O)(=O)c3ccc(C)cc3)c(Cl)s2)cc1 | ? | -7.7% | ? | 3.2% | -6.8% | 5.5%
CCN(CC)C(=O)[C@H]1C[C@H](CC(=O)NCc2ccco2)C(=O)N2CCc3c([nH]c4cc(-c5ccco5)ccc34)[C@]12C | ? | -7.1% | ? | 6.8%[56.1 µM] | ? | ?
CCOCCOC(=O)C1=C(C)Nc2ccc(C)cc2S1 | -24.0% | -6.7% | -2.1% | 7.8% | ? | 89.1µM*
CCCCc1nc2c(c3c1C[C@H](C)OC3)CN(C(=O)NCCCC(=O)OCC)CC2 | . | . | . | -0.2%[12.3 µM] | . | .
Cc1ccc(S(=O)(=O)C[C@@H]2OC[C@H](C(C)C)N2S(=O)(=O)c2ccc(C)cc2)cc1 | 16.4µM* | . | 18.4µM* | . | -2.6% | .
COc1cccc(N2CCN(S(=O)(=O)c3ccc(-c4coc(C)n4)cc3)CC2)c1 | 20.6µM* | ? | ? | 3.9% | 2.7% | 8.8%
CC(C)c1ccc(NC(=O)c2cccc3c2C(=O)N(C2CCCCC2)C3)cc1 | -8.0% | -11.7% | 1.9% | 0.0% | . | -6.7%
COc1cc(OC)nc(C(NC(=O)C2CCN(Cc3ccc(Oc4ccccc4)cc3)CC2)c2ccc(F)cc2)n1 (stereo unspecified) | ? | . | 25.9µM* | . | 1.1% | .
Cc1nonc1C1CCCN1C(=O)c1cc(COc2ccc(F)cc2Cl)on1 (stereo unspecified) | ? | -23.1% | ? | -6.2% | 5.3% | 9.6%
COc1cccc(CNCCc2c[nH]c3ccccc23)c1OCc1ccc(F)cc1 | 14.6µM* | 0.4% | 18.4µM* | 9.8% | -3.1% | 6.5%
CCN(CCCNC(=O)CSc1cc(=O)n(CC)c2ccccc12)c1cccc(C)c1 | 20.6µM* | -5.8% | 20.6µM* | 11.6% | . | -1.3%
S=C(NCc1cccnc1)Nc1cccc2ccccc12 | ? | 0.5% | -23.0% | 5.1% | -10.8% | -16.4%
COc1cccc(CN2CC(C(=O)N(C)CC3CCOCC3)CCC2=O)c1 (stereo unspecified) | 0.4% | -8.8% | 8.0% | -0.7% | -12.1% | -3.3%
CCOc1ccc(NC2c3ccccc3C(=O)N2Cc2ccco2)cc1 (stereo unspecified) | 11.6µM* | -8.0% | 16.4µM* | 2.6% | 2.5% | -15.0%
CSc1cccc(Nc2cc(C(=O)NCCCN(Cc3ccccc3)C(C)C)c3ccccc3n2)c1 | 4.61µM* | -13.0% | 5.8µM* | 3.8% | . | 1.9%
C[n+]1cc(C(O)(c2ccccc2)c2ccccc2)n2ccccc21 | . | . | . | 0.5% | . | .
Cc1c(C(=O)Nc2ccc(F)cc2)oc2ccc(S(=O)(=O)N3CCCCCC3)cc12 | 18.4µM* | -18.4% | 18.4µM* | 2.6% | . | 6.2%
COc1ccc(Nc2nc(Nc3ccc(OC)cc3OC)nc(N3CCN(C)CC3)n2)c(OC)c1 | 16.4µM* | -3.8% | ? | 8.1% | -6.6% | -15.4%
Nc1ccc2c3c(ccc([N+](=O)[O-])c13)CC2 | 7.31µM* | . | ? | . | -1.9% | .
Clc1ccc(-c2nnc3sc(-c4ccccn4)nn23)cc1 | . | 1.8% | . | 2.0% | . | .
Cc1ccc(S(=O)(=O)SC/C=C/CSS(=O)(=O)c2ccc(C)cc2)cc1 | 14.6µM* | . | ? | . | 2.67µM* | 44.7µM*
SMILES | DT40 TDP1 no CPT | GCN5L2 inh | TDP1 cell CPT | TDP1 block | PLK1 PBD inh | VDR inh
Cc1ccccc1NC(=O)CC(O)(C(F)(F)F)C(F)(F)F | ? | -11.2% | ? | 0.0% | -11.7% | 5.2%
CC1CN(C)C(C)c2c1oc1ccc([N+](=O)[O-])cc21 (stereo unspecified) | 0.7% | 0.8% | -1.6% | -2.4% | -2.7% | -10.4%
COc1ccc(NC(=O)C(=O)NCCC2CCCCN2S(=O)(=O)c2cccs2)cc1 (stereo unspecified) | 4.61µM* | -4.8% | 3.66µM* | -0.4% | -6.6% | -0.7%
Cn1cc(-c2nc3cncnc3n(Cc3ccccc3Cl)c2=O)c2ccccc21 | -9.4% | -5.2% | -3.0% | . | . | -0.2%
COc1ccc([C@H]2N[C@]3(CCCN(Cc4ccc(Cl)cc4)C3=O)[C@H]3C(=O)N(Cc4ccccc4)C(=O)[C@@H]23)cc1 | 23.1µM* | . | 18.4µM* | . | 5.5% | .
CN1OC[C@@H]2CN[C@H](c3ccc(-c4cccc(F)c4)cc3)C[C@@H]21 | ? | . | ? | . | 0.1% | .
COC(=O)C1=CN(c2ccc(F)cc2)C(N)=C(C#N)C1c1ccc(-c2ccccc2)cc1 (stereo unspecified) | 5.8µM* | . | 7.31µM* | . | -4.8% | .
Cn1nc(-c2ccncc2)nc2c(=O)n(C)c(=O)nc1-2 | 0.355µM* | . | 0.316µM* | 3.9% | . | -8.1%
